TRAIL sens C8 – sensitizes caspase-8 expressing cells to TRAIL | actives 1% (n = 360,000) | inhibition (viability loss, TRAIL sensitization), % at 10 µM | NB7+C8 cells + TRAIL, ATPlite viability luminescence;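 active means compounds causing at least 50% loss of cell viability in the single-dose screen, relative to plate controls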
HIF-2a block – inhibitors of HIF-2a; 786-0 RCC cells HIF-2a reporter, luciferase luminescence, overnight; inhibition, % at 18.8 µM; actives 0.72% (n = 360,000); AID 624352;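 active means inhibition of the luminescence signal of 40% or more relative to plate controls, in a single-dose primary screen at 18.75 µM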
TWEAK-Fn14 inh – TWEAK-Fn14 signaling inhibition; inhibition, % at 10 µM; TWEAK-stimulated Fn14 reporter cells, luciferase luminescence, 8 h; actives 2% (n = 360,000); AID 1159606; in the data active means inhibition above about 50%
aSyn UTR inh – 5' untranslated region of α-synuclein, MLPCN primary screen | alpha-synuclein 5'UTR reporter, inhibitor activity | inhibition, % (tested at 7.5 µM) | actives 0.82% (n = 300,000) | AID 1813; in the data active means inhibition above about 60%;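 further: H4 neuroglioblastoma cells stably carrying SNCA 5'UTR luciferase fusion; 0% = DMSO wells and 100% = positive control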
HSP90 refold inh – HSP90 refolding inhibition in rabbit reticulocyte lysate | luciferase refolding luminescence, 3 h | AID 1789 | actives 0.91% (n = 290,000) | inhibition, % at 5.6 µM;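 active means inhibition above the screen-wide mean plus 3 SD, computed separately per campaign, cut at about 16% in these data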;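 further: 0% = DMSO wells and 100% = 60 µM geldanamycin wells; inhibitors lower the luminescence because luciferase stays unfolded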
TROY NFkB inh – TROY signaling inhibition | Q293 LMP1-TROYcd NF-kB luciferase reporter, 4 h | inhibition, % at 10 µM | actives 0.98% (n = 360,000) | AID 1347056;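 active means compounds whose plate-normalised and pattern-corrected inhibition of the luciferase reporter signal at the single screening dose is 50% or more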
The depositor's hits bear a star; i = inactive; · = no result shown; ! = not active in a repeat. Shown are actives, neighbours in structure and some others; about 3.9% of the full set was active somewhere.

SMILES	TRAIL sens C8	HIF-2a block	TWEAK-Fn14 inh	aSyn UTR inh	HSP90 refold inh	TROY NFkB inh
FC(F)(F)c1ccc(Oc2ccccc2Cl)nc1	1	7	-4	10	3	-10
CCN(CC)S(=O)(=O)c1cccc(-c2nc3n(n2)Cc2ccccc2-3)c1	-4	-171	3	-86	-1	-50
NC(=S)n1[nH]c(-c2ccc([N+](=O)[O-])cc2)c(N=Nc2cccc([N+](=O)[O-])c2)c1=O	53*	-51	71*	-30	3	64*
Cc1ccccc1Cn1c(O)c(N=NC(=S)Nc2ccccc2F)c2ccccc21	7	9	-8	73*	6	-16
O=[N+]([O-])c1cc(S(=O)(=O)Oc2ccccc2)ccc1Cl	58*	88*	38	·	·	5
O=C1C(C=NCc2ccco2)=C(O)c2ccccc21	-5	-255	38	-141	-1	59*
Nc1nc(CSC(=S)N2CCOCC2)nc(Nc2ccccc2)n1	22	-178	-1	-131	-6	-71
COc1ccccc1S(=O)(=O)N(C)C[C@H]1Oc2ncc(Br)cc2C(=O)N([C@H](C)CO)C[C@H]1C	-4	14	-11	·	·	7
CC(=O)c1cccc(NS(=O)(=O)c2ccc(N/C=C\C(=O)c3ccc(F)cc3)cc2)c1	-2	14	0	-8	5	-12
Cc1ccc(C)c(S(=O)(=O)N2CCN(C(=O)c3cc(-c4cccs4)nn3-c3ccccc3)CC2)c1	10	22	64*	23	·	33
Cc1[nH]c2ccccc2c1/C=N/Nc1nc2ccccc2[nH]1	14	-206	95*	-228	2	57*
Nc1ccc(Cn2ccc3c4c(N)nc(N)nc4ccc32)cc1	74*	36	-57	·	·	4
O=C(CCl)N1CCCC1c1ccc2c(c1)OCCO2 (stereo not drawn)	65*	23	25	-152	1	-4
COc1ccc(CCn2c(-c3ccco3)nc3nc4ccccc4nc32)cc1	10	-118	57*	-57	-2	32
Cc1oc(-c2ccc(Cl)cc2)nc1CN1CCC(C(=O)NCCCN2CCOCC2)CC1	-3	3	22	-7	-3	-2
Cc1cc(-c2csc(NC(=O)c3ccc(=O)[nH]c3)n2)c(C)n1Cc1ccco1	32	6	58*	1	1	5
CCOC(=O)c1ccc(S(=O)(=O)Nc2nc3cc(S(=O)(=O)NC4=NCCCCC4)ccc3s2)cc1	10	8	-11	1	4	14
Nc1ccc(N2CCCCC2)cc1N1CCCCC1	-4	-1	45	85*	3	40
c1ccc2c(c1)nc(Nc1ccc(N3CCCCC3)cc1)c1nncn12	12	-95	51*	-4	4	36
COc1ccc(C2C(C(=O)Nc3cccc(C)n3)CCC(=O)N2c2ccc(OC)cc2)cc1 (stereo not drawn)	·	·	·	73*	4	·
Cc1[nH]n(-c2ccccc2)c(=O)c1/C=N\NC(=O)C1COc2ccccc2O1 (stereo not drawn)	85*	-107	11	-27	4	-34
O=C(NCc1ccco1)/C(=C\C=C\c1ccccc1)NC(=O)c1ccccc1Br	-3	11	7	12	5	70*
Cc1ccc(/C=C2\SC(=S)N(CCCC(=O)Nc3cccnc3)C2=O)cc1	24	70*	27	79*	11	15
CCN(CC)CCCNc1ccc(-c2nnc(-c3ccc(OCC(C)C)cc3)o2)cn1	87*	16	-71	121*	0	-21
Nc1nc(=S)c2[nH]cnc2[nH]1	75*	13	25	·	·	-11
SMILES	TRAIL sens C8	HIF-2a block	TWEAK-Fn14 inh	aSyn UTR inh	HSP90 refold inh	TROY NFkB inh
COc1ccc(/C=C2\Oc3ccccc3C2=O)cc1	72*	-39	65*	·	·	26
COc1ccc(Cl)cc1NC(=O)c1cc(-c2ccccc2O)n[nH]1	15	-50	1	-118	0	10
Cc1ccc(CSc2nnc(CCCCCNC(=O)OC(C)(C)C)o2)cc1	-11	-3	9	8	-1	22
COc1ccc(/C=N/OC(=O)Nc2ccccc2OC)cc1	52*	-319	5	-28	5	-70
C[C@H]1CN([C@@H](C)CO)C(=O)CCCn2nncc2CO[C@@H]1CN(C)C(=O)Nc1cccc2ccccc12	-9	12	53*	·	·	48
Cc1cc(Br)c(Oc2cc(NN3CCCCC3)c([N+](=O)[O-])cc2[N+](=O)[O-])c(Br)c1	-6	9	3	·	·	-11
Cc1cc(N/N=C/c2ccc(O)c(C)c2O)nc(-c2ccccc2O)n1	45	-51	66*	87*	-2	40
O=C(Nc1ccccc1)c1cc(C2COCCN2C(=O)c2cccs2)on1 (stereo not drawn)	-11	-2	9	·	·	0
c1ccc(-c2c3ccccc3nc3[nH]c4ccccc4c23)cc1	4	1	22	-7	2	-15
C[C@H](O)[C@@H]1C(=O)N2CCc3c([nH]c4ccccc34)[C@@H]2C[C@@H]1N(C)C(=O)c1ccco1	2	-21	14	·	·	4
Cc1ccc(S(=O)(=O)N[C@@H](C)CO)cc1	3	5	·	·	·	·
COc1ccccc1OCCn1cc(C(=O)O)c2ccccc21	5	-2	63*	11	1	-25
Cc1ccc2nc(-c3ccc(NC(=O)COC(=O)c4ccc([N+](=O)[O-])o4)cc3)sc2c1	71*	-60	78*	53	2	21
FC(F)(F)c1cc(Oc2ccccc2Cl)nc(-c2ccccn2)n1	2	19	8	64*	-4	7
NS(=O)(=O)c1ccc(N/N=C/c2cn(-c3ccccc3)nc2-c2ccccc2)c([N+](=O)[O-])c1	54*	12	-21	-121	-4	32
CN(C)c1ccc(/C=C/c2cc[n+](C)cc2)cc1	9	-16	2	-30	2	1
CCOC(=O)CN1CC(C)(C)N(CC(=O)OCC)CC1(C)C	10	6	1	·	·	15
CC(=O)Nc1cccc(-c2nc3ccccc3n2C(C)C(=O)NC(C)(C)C)c1 (stereo not drawn)	7	-9	·	·	·	·
COc1ccc(-c2[nH][nH]c(=O)c2NC(=O)c2ccc(C)cc2)cc1	-15	5	2	·	·	7
O=C(NC1CCCCC1)C(c1ccc(C(F)(F)F)cc1)n1c(=O)c(-c2ccco2)nc2ccccc21 (stereo not drawn)	2	1	·	·	·	·
CC(C)C[C@@H]1Cc2[nH][nH]c(=O)c2[C@H](C)O1	-17	10	9	·	·	9
Cc1ccc(NC(=O)c2cc(S(=O)(=O)NCCC3=CCCCC3)ccc2F)cc1	19	7	57*	13	1	35
CC(C)(C)C1CCC(OC(=O)c2cncc(Br)c2)CC1 (stereo not drawn)	5	-29	74*	-123	1	71*
Cc1cc(C)c(OCC(=O)Nc2cccc(NC(=O)c3ccco3)c2)c(Br)c1	5	-52	56*	10	3	49
Cc1ccc(C(=O)Nc2cccc(C(F)(F)F)c2)cc1NC(=O)c1nccnc1N	54*!	12	-85	78*	·	-12

Screening data deposited in PubChem BioAssay by several laboratories.
